Source: PubChem BioAssay (Tox21)
Inconclusive results are not listed. Entries that show only a call come without a potency. Values without a mark were called inactive. The source made the active and inactive calls. Calls come from the whole dose curve; as a rule, active = well fitted inhibition curve with a large enough effect in the repeat runs; inconclusive = weak or mixed curves; inactive = flat fitted curve, though single readings scatter.

Experiment: qHTS assay to identify small molecule HDAC inhibitors (AID 1259364);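 note: wild-type HCT-116 cells with endogenous class I/II HDAC activity; nearly all actives have a fitted effect of over 45% in size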; for activity change, negative = inhibition: top concentration of the series differs between compounds
Conditions: HCT-116 HDAC-Glo I/II luminescence, 2 h; series mostly up to 92.4 µM
Method in brief: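 HCT-116 wt cells, 1,500/well, overnight attach. Compounds (DMSO) 2 h, 37 °C. HDAC-Glo I/II, 30 min RT. Luminescence.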
Potency is the fitted concentration of half-maximal effect.

Row | Structure (SMILES) | activity change, negative = inhibition | Potency
1 | Nc1ccc(/C=C/c2ccc(N)cc2S(=O)(=O)O)c(S(=O)(=O)O)c1 | 6.62% [at 0.349 µM] | 
2 | CC(C)C(=O)c1ccccc1 |  | inactive
3 | C=CC(C)(O)CC/C=C(\C)CC (configuration not stated) |  | inactive
4 | C=C(C)C(=O)OC |  | inactive
5 | O=S1(=O)CCCC1 |  | inactive
6 | CO/N=C(/C(=O)N[C@@H]1C(=O)N2C(C(=O)O)=C(Cn3nnc(C)n3)CS[C@H]12)c1csc(N)n1 |  | inactive
7 | NC(=O)NC(=O)Cc1ccccc1 |  | inactive
8 | C=C(C)[C@@H]1CC[C@@H](C)C[C@@H]1O |  | inactive
9 | OC[C@@H](O)[C@H](O)[C@@H](O)[C@@H](O)CO |  | inactive
10 | CCC(C)(CCC(C)C)C(=O)[O-].CCC(C)(CCC(C)C)C(=O)[O-].[Zn+2] (configuration not stated) |  | inactive
11 | O=C(COCCOCCOCC(=O)Nc1c(I)cc(I)c(C(=O)O)c1I)Nc1c(I)cc(I)c(C(=O)O)c1I |  | inactive
12 | CN=C(NC#N)NCCSCc1csc(N=C(N)N)n1 |  | inactive
13 | C=C[Si](C)(C)O[Si](C)(C)C=C |  | inactive
14 | NC(=O)C1(N2CCCCC2)CCN(CCCC(=O)c2ccc(F)cc2)CC1 |  | inactive
15 | O=S(=O)(O)CCO |  | inactive
16 | CCN(CC)C(=O)C1CN2CCc3cc(OC)c(OC)cc3C2CC1OC(C)=O (configuration not stated) |  | inactive
17 | CC(=O)OC(C)(C)Cc1ccccc1 |  | inactive
18 | O=c1[nH]c(=O)c2[nH]c(=O)[nH]c2[nH]1 | 11.3% [at 8.39 µM] | 
19 | N#CCCOCCOCCC#N |  | inactive

Row | Structure (SMILES) | activity change, negative = inhibition | Potency
20 | Cc1cccc(C(=O)O)c1[N+](=O)[O-] |  | inactive
21 | C=CCOc1c(Br)cc(C(C)(C)c2cc(Br)c(OCC=C)c(Br)c2)cc1Br |  | inactive
22 | CCCCCCCCOC(C)=O |  | inactive
23 | CCC1Nc2cc(Cl)c(S(N)(=O)=O)cc2S(=O)(=O)N1 (configuration not stated) |  | inactive
24 | C=CCOCC(CO)(COCC=C)COCC=C |  | inactive
25 | C=CCOCC(O)CCl (configuration not stated) |  | inactive
26 | O=C1OC(=O)c2cc(Oc3ccc4c(c3)C(=O)OC4=O)ccc21 |  | inactive
27 | Cc1cc(O)c2c(c1)C(=O)c1cccc(O)c1C2=O |  | 13.4 µM (active)
28 | CO[Si](CCCS)(OC)OC |  | inactive
29 | CCCCC(CC)COC(=O)c1ccccc1 (configuration not stated) |  | inactive
30 | CC(C)SCc1ccco1 |  | inactive
31 | CCNC(=O)NCCCOc1cccc(CN2CCCCC2)c1 |  | inactive
32 | CCOC(=O)CC#N |  | inactive
33 | CCC(=O)c1ccc(O)cc1 |  | inactive
34 | CCCCCC1CCCC(=O)O1 (configuration not stated) |  | inactive
35 | Cc1cc(C)cc([N+](=O)[O-])c1 |  | inactive
36 | CCC(C)N (configuration not stated) |  | inactive
37 | CC(C)c1ccccc1O |  | inactive
